Results reported in the supplement of paper PMC7411640.
Counter-ions that a name gives are not always drawn.

Tested on: MDA-MB-468
Assay: phospho-S6 immunofluorescence (DAPI-normalised), per-plate z-score; higher = higher phospho-S6 signal (less pathway suppression)
Conditions: 24 h
Method: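 GPCR-targeted compound library (MedChemExpress HY-L006) tested on MDA-MB-468 PTEN-null TNBC cells in 384-well plates at 0.1, 1 or 10 uM, combined with vehicle, GDC0941 450 nM or lapatinib 1 uM, for 24 h. Phospho-S6 (S240/244) immunofluorescence normalised to DAPI and expressed as a per-plate z-score; values are the mean of biological triplicates.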

How did the “phospho-S6 immunofluorescence (z-score)” value (co-treatment: GDC0941 450 nM) turn out when CN1CCN(C2=Nc3ccccc3Oc3ccc(Cl)cc32)CC1 [Loxapine (succinate)] (compound 10 µM) was run?
Its value is 0.7.

What about the “phospho-S6 immunofluorescence (z-score)” value (co-treatment: lapatinib 1 uM) of the same molecule?
Its value is 1.22.

And the “phospho-S6 immunofluorescence (z-score)” value (co-treatment: vehicle)?
Its value is -1.15.

CN1CCN2c3ncccc3Cc3ccccc3C2C1 (stereo not given) [Mirtazapine] (compound 10 µM) was tested. Which “phospho-S6 immunofluorescence (z-score)” value (co-treatment: GDC0941 450 nM) did it give?
Its value is 0.65.

And the “phospho-S6 immunofluorescence (z-score)” value (co-treatment: lapatinib 1 uM)?
The value was 0.99.

What about the “phospho-S6 immunofluorescence (z-score)” value (co-treatment: vehicle) of the same molecule?
Its value is -0.48.

Which results are given for COc1cc2nc(N3CCN(C(=O)C4CCCO4)CC3)nc(N)c2cc1OC (stereo not given) [Terazosin (hydrochloride dihydrate)] (compound 10 µM)?
phospho-S6 immunofluorescence (z-score) (co-treatment: GDC0941 450 nM): 0.82; phospho-S6 immunofluorescence (z-score) (co-treatment: lapatinib 1 uM): 0.9; phospho-S6 immunofluorescence (z-score) (co-treatment: vehicle): 0.87

How did the “phospho-S6 immunofluorescence (z-score)” value (co-treatment: GDC0941 450 nM) turn out when CN1CCc2cc(Cl)c(O)cc2[C@@H](c2ccccc2)C1 (compound 10 µM) was run?
Its value is -0.98.

What about the “phospho-S6 immunofluorescence (z-score)” value (co-treatment: lapatinib 1 uM) of the same molecule?
Its value is -1.63.

What about the “phospho-S6 immunofluorescence (z-score)” value (co-treatment: vehicle) of the same molecule?
Its value is 0.1.

How did the “phospho-S6 immunofluorescence (z-score)” value (co-treatment: GDC0941 450 nM) turn out when COc1cc(C(C)=O)ccc1OCCCN1CCC(c2noc3cc(F)ccc23)CC1 [Iloperidone] (compound 10 µM) was run?
The value was 0.52.

What about the “phospho-S6 immunofluorescence (z-score)” value (co-treatment: lapatinib 1 uM) of the same molecule?
The value was -0.23.

And the “phospho-S6 immunofluorescence (z-score)” value (co-treatment: vehicle)?
Its value is 0.38.

How did the “phospho-S6 immunofluorescence (z-score)” value (co-treatment: GDC0941 450 nM) turn out when CC(C)NCC(O)COc1cccc2ccccc12 (stereo not given) [Propranolol (hydrochloride)] (compound 10 µM) was run?
The value was 0.53.

And the “phospho-S6 immunofluorescence (z-score)” value (co-treatment: lapatinib 1 uM)?
Its value is 0.73.

And the “phospho-S6 immunofluorescence (z-score)” value (co-treatment: vehicle)?
Its value is 0.21.

Fc1ccc(-c2cncc(CN3CCN(c4cccc5c4OCCO5)CC3)c2)cc1 [Adoprazine] (compound 10 µM) was tested. Which “phospho-S6 immunofluorescence (z-score)” value (co-treatment: GDC0941 450 nM) did it give?
Its value is -2.84.

And the “phospho-S6 immunofluorescence (z-score)” value (co-treatment: lapatinib 1 uM)?
The value was -1.05.

What about the “phospho-S6 immunofluorescence (z-score)” value (co-treatment: vehicle) of the same molecule?
The value was -2.49.

For O=c1ccc2ccc(OCCCCN3CCN(c4cccc5sccc45)CC3)cc2[nH]1 [Brexpiprazole] (compound 10 µM), which “phospho-S6 immunofluorescence (z-score)” value (co-treatment: GDC0941 450 nM) is on record?
Its value is -5.22.

And the “phospho-S6 immunofluorescence (z-score)” value (co-treatment: lapatinib 1 uM)?
The value was -6.92.

What about the “phospho-S6 immunofluorescence (z-score)” value (co-treatment: vehicle) of the same molecule?
Its value is -4.57.

Which “phospho-S6 immunofluorescence (z-score)” value (co-treatment: GDC0941 450 nM) does the source give for C[C@@H]1C[C@H]2[C@@H]3CCC4=CC(=O)C=C[C@]4(C)[C@@]3(F)[C@@H](O)C[C@]2(C)[C@@]1(O)C(=O)CO [Dexamethasone] (compound 10 µM) here?
Its value is 0.1.

What about the “phospho-S6 immunofluorescence (z-score)” value (co-treatment: lapatinib 1 uM) of the same molecule?
The value was 0.34.

What about the “phospho-S6 immunofluorescence (z-score)” value (co-treatment: vehicle) of the same molecule?
The value was 1.02.

With COc1ccc(CNC(=O)c2cc(-c3cncc(C)c3)ncc2-c2nccs2)nc1OC (compound 10 µM) as the molecule, how does the “phospho-S6 immunofluorescence (z-score)” value (co-treatment: GDC0941 450 nM) read?
Its value is -0.61.

And the “phospho-S6 immunofluorescence (z-score)” value (co-treatment: lapatinib 1 uM)?
Its value is -0.5.

And the “phospho-S6 immunofluorescence (z-score)” value (co-treatment: vehicle)?
Its value is 0.26.

With C#CCOc1ccc2c(c1)c(-c1ccc(C(C)C)cc1)nc(=O)n2C(C)C [Calcium-Sensing Receptor Antagonists I] (compound 10 µM) as the molecule, how does the “phospho-S6 immunofluorescence (z-score)” value (co-treatment: GDC0941 450 nM) read?
Its value is -3.51.

And the “phospho-S6 immunofluorescence (z-score)” value (co-treatment: lapatinib 1 uM)?
The value was -4.39.

What about the “phospho-S6 immunofluorescence (z-score)” value (co-treatment: vehicle) of the same molecule?
Its value is -4.18.

For C[C@]12C=CC(=O)C=C1CC[C@@H]1[C@@H]2C(=O)C[C@@]2(C)[C@H]1CC[C@]2(O)C(=O)CO [Prednisone] (compound 10 µM), which “phospho-S6 immunofluorescence (z-score)” value (co-treatment: GDC0941 450 nM) is on record?
The value was 0.55.

And the “phospho-S6 immunofluorescence (z-score)” value (co-treatment: lapatinib 1 uM)?
Its value is 1.24.

What about the “phospho-S6 immunofluorescence (z-score)” value (co-treatment: vehicle) of the same molecule?
The value was 0.94.

With COc1cc(C(=O)NCc2ccc(OCCN(C)C)cc2)cc(OC)c1OC [Trimethobenzamide hydrochloride] (compound 10 µM) as the molecule, how does the “phospho-S6 immunofluorescence (z-score)” value (co-treatment: GDC0941 450 nM) read?
The value was 0.29.

And the “phospho-S6 immunofluorescence (z-score)” value (co-treatment: lapatinib 1 uM)?
Its value is 1.09.

And the “phospho-S6 immunofluorescence (z-score)” value (co-treatment: vehicle)?
The value was 0.51.

How did the “phospho-S6 immunofluorescence (z-score)” value (co-treatment: GDC0941 450 nM) turn out when CCCN(CCc1cccs1)[C@H]1CCc2c(O)cccc2C1 [Rotigotine] (compound 10 µM) was run?
Its value is 0.53.

And the “phospho-S6 immunofluorescence (z-score)” value (co-treatment: lapatinib 1 uM)?
The value was -0.05.

And the “phospho-S6 immunofluorescence (z-score)” value (co-treatment: vehicle)?
Its value is -0.73.

Which “phospho-S6 immunofluorescence (z-score)” value (co-treatment: GDC0941 450 nM) does the source give for Brc1c(NC2=NCCN2)ccc2nccnc12 [UK 14,304 (tartrate)] (compound 10 µM) here?
Its value is 0.91.

What about the “phospho-S6 immunofluorescence (z-score)” value (co-treatment: lapatinib 1 uM) of the same molecule?
Its value is 1.2.

What about the “phospho-S6 immunofluorescence (z-score)” value (co-treatment: vehicle) of the same molecule?
Its value is 0.14.

For OCCN1CCN(CCCN2c3ccccc3Sc3ccc(Cl)cc32)CC1 [Perphenazine] (compound 10 µM), which “phospho-S6 immunofluorescence (z-score)” value (co-treatment: GDC0941 450 nM) is on record?
Its value is -1.28.

And the “phospho-S6 immunofluorescence (z-score)” value (co-treatment: lapatinib 1 uM)?
Its value is -5.07.

What about the “phospho-S6 immunofluorescence (z-score)” value (co-treatment: vehicle) of the same molecule?
Its value is 0.82.

For COCCCN1CCC(NC(=O)c2cc(Cl)c(N)c3c2OCC3)CC1 [Prucalopride (succinate)] (compound 10 µM), which “phospho-S6 immunofluorescence (z-score)” value (co-treatment: GDC0941 450 nM) is on record?
Its value is -1.08.

What about the “phospho-S6 immunofluorescence (z-score)” value (co-treatment: lapatinib 1 uM) of the same molecule?
The value was -0.3.

And the “phospho-S6 immunofluorescence (z-score)” value (co-treatment: vehicle)?
The value was -1.84.

With O=S(=O)(O)c1cc(O)ccc1O [Ethamsylate] (compound 10 µM) as the molecule, how does the “phospho-S6 immunofluorescence (z-score)” value (co-treatment: GDC0941 450 nM) read?
Its value is 0.

What about the “phospho-S6 immunofluorescence (z-score)” value (co-treatment: lapatinib 1 uM) of the same molecule?
The value was -0.05.

And the “phospho-S6 immunofluorescence (z-score)” value (co-treatment: vehicle)?
The value was 0.76.

Which “phospho-S6 immunofluorescence (z-score)” value (co-treatment: GDC0941 450 nM) does the source give for CNCC(O)c1ccc(O)c(O)c1 (racemic) [DL-Epinephrine] (compound 10 µM) here?
Its value is 1.29.

And the “phospho-S6 immunofluorescence (z-score)” value (co-treatment: lapatinib 1 uM)?
The value was 5.47.

What about the “phospho-S6 immunofluorescence (z-score)” value (co-treatment: vehicle) of the same molecule?
The value was 4.64.

With CN(C)CC[C@@H](c1ccc(Cl)cc1)c1ccccn1 [Dexchlorpheniramine (maleate)] (compound 10 µM) as the molecule, how does the “phospho-S6 immunofluorescence (z-score)” value (co-treatment: GDC0941 450 nM) read?
Its value is 0.61.

What about the “phospho-S6 immunofluorescence (z-score)” value (co-treatment: lapatinib 1 uM) of the same molecule?
Its value is -0.08.

What about the “phospho-S6 immunofluorescence (z-score)” value (co-treatment: vehicle) of the same molecule?
Its value is -0.33.

For COCCOc1ccc(N2CCN(CCn3ncc4c3nc(N)n3nc(-c5ccco5)nc43)CC2)cc1 [Preladenant] (compound 10 µM), which “phospho-S6 immunofluorescence (z-score)” value (co-treatment: GDC0941 450 nM) is on record?
Its value is -0.66.

What about the “phospho-S6 immunofluorescence (z-score)” value (co-treatment: lapatinib 1 uM) of the same molecule?
The value was 0.79.

What about the “phospho-S6 immunofluorescence (z-score)” value (co-treatment: vehicle) of the same molecule?
The value was 0.97.

For CCC1(c2c[nH]cn2)Cc2ccccc2C1 [Atipamezole (hydrochloride)] (compound 10 µM), which “phospho-S6 immunofluorescence (z-score)” value (co-treatment: GDC0941 450 nM) is on record?
The value was -0.61.

What about the “phospho-S6 immunofluorescence (z-score)” value (co-treatment: lapatinib 1 uM) of the same molecule?
The value was 0.37.

And the “phospho-S6 immunofluorescence (z-score)” value (co-treatment: vehicle)?
The value was 1.24.

For N#Cc1cc(NC(=O)C(=O)O)c(Cl)c(NC(=O)C(=O)O)c1 [Lodoxamide] (compound 10 µM), which “phospho-S6 immunofluorescence (z-score)” value (co-treatment: GDC0941 450 nM) is on record?
Its value is 0.92.

And the “phospho-S6 immunofluorescence (z-score)” value (co-treatment: lapatinib 1 uM)?
Its value is 0.6.

And the “phospho-S6 immunofluorescence (z-score)” value (co-treatment: vehicle)?
The value was 0.66.

With C[C@]12CCC(=O)C=C1CC[C@@H]1[C@@H]2C(=O)C[C@@]2(C)[C@H]1CC[C@]2(O)C(=O)CO [Cortisone] (compound 10 µM) as the molecule, how does the “phospho-S6 immunofluorescence (z-score)” value (co-treatment: GDC0941 450 nM) read?
Its value is 0.47.

And the “phospho-S6 immunofluorescence (z-score)” value (co-treatment: lapatinib 1 uM)?
Its value is 0.58.

And the “phospho-S6 immunofluorescence (z-score)” value (co-treatment: vehicle)?
Its value is 1.14.

What does the source list for c1cnc(NCc2ccc(CNc3ncccn3)cc2)nc1 (compound 10 µM)?
phospho-S6 immunofluorescence (z-score) (co-treatment: GDC0941 450 nM): -0.12; phospho-S6 immunofluorescence (z-score) (co-treatment: lapatinib 1 uM): -0.26; phospho-S6 immunofluorescence (z-score) (co-treatment: vehicle): -0.11
